Measurements as given in PubChem BioAssay (EPA / NIEHS).
The source made the active and inactive calls. The calls were made as follows: active = hit-call score of the fitted dose curve at least 0.9, where 1 is the maximum; inactive = score below 0.9.

Legend:
[1] = read-out: serum amyloid A (SAA), SAA1 (gene 6288); assay: BSK_CASM3C_SAA: BioMAP Diversity Plus: CASM3C Assay for serum amyloid A (SAA) Biomarker Activity (AID 2283049); details: primary human coronary artery smooth muscle cells; actives raise or lower the signal;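 also: SAA protein level quantified by ELISA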
[2] = BSK_CASM3C_SRB: Viability Assessment in the BioMAP Diversity Plus: CASM3C Assay (AID 2283050); details: primary human coronary artery smooth muscle cells
[3] = read-out: Thrombomodulin, THBD (gene 7056); assay: BSK_CASM3C_Thrombomodulin: BioMAP Diversity Plus: CASM3C Assay for Thrombomodulin Biomarker Activity (AID 2283051); details: primary human coronary artery smooth muscle cells; actives raise or lower the signal;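 also: thrombomodulin protein level measured by ELISA 24 h after dosing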
[4] = read-out: Tissue Factor, F3 (gene 2152); assay: BSK_CASM3C_TissueFactor: BioMAP Diversity Plus: CASM3C Assay for Tissue Factor Biomarker Activity (AID 2283052); details: primary human coronary artery smooth muscle cells; actives raise or lower the signal;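 also: cell surface tissue factor protein level read by ELISA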
[5] = read-out: Interferon-gamma inducible Protein 10 (IP10), CXCL10 (gene 3627); assay: BSK_hDFCGF_IP10: BioMAP Diversity Plus: hDFCGF Assay for Interferon-gamma inducible Protein 10 (IP10) Biomarker Activity (AID 2283053); details: primary human foreskin fibroblasts; actives raise or lower the signal
Summary of the method: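 Human foreskin fibroblast primary cells (hDFCGF system) were dosed with chemical and assayed at 24 h; IP-10 measured by ELISA. Activity fitted bidirectionally relative to DMSO negative control as baseline.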

[6] = read-out: Urokinase-type plasminogen activator receptor (uPAR), PLAUR (gene 5329); assay: BSK_CASM3C_uPAR: BioMAP Diversity Plus: CASM3C Assay for Urokinase-type plasminogen activator receptor (uPAR) Biomarker Activity (AID 2283054); details: primary human coronary artery smooth muscle cells; actives raise or lower the signal;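 also: cell-surface uPAR protein level quantified by ELISA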
[7] = read-out: Vascular cell adhesion molecule 1 (VCAM1), VCAM1 (gene 7412); assay: BSK_CASM3C_VCAM1: BioMAP Diversity Plus: CASM3C Assay for Vascular cell adhesion molecule 1 (VCAM1) Biomarker Activity (AID 2283055); details: primary human coronary artery smooth muscle cells; actives raise or lower the signal;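 also: VCAM-1 protein level quantified by ELISA on the cells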
[8] = read-out: Collagen III, COL3A1 (gene 1281); assay: BSK_hDFCGF_CollagenIII: BioMAP Diversity Plus: hDFCGF Assay for Collagen III Biomarker Activity (AID 2283056); details: primary human foreskin fibroblasts; actives raise or lower the signal
Summary of the method: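 Human foreskin fibroblast primary cultures sampled 24 h after dosing; Collagen III quantified by ELISA. Signal fitted bidirectionally against DMSO baseline.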

[9] = read-out: Epidermal growth factor receptor (EGFR), EGFR (gene 1956); assay: BSK_hDFCGF_EGFR: BioMAP Diversity Plus: hDFCGF Assay for Epidermal growth factor receptor (EGFR) Biomarker Activity (AID 2283057); details: primary human foreskin fibroblasts; actives raise or lower the signal
Summary of the method: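 Primary human foreskin fibroblasts were exposed to compound for 24 h, after which cell-surface EGFR was quantified by ELISA. Activity was fitted bidirectionally against the DMSO negative control as baseline.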

[10] = read-out: Interleukin-8 (IL8), CXCL8 (gene 3576); assay: BSK_hDFCGF_IL8: BioMAP Diversity Plus: hDFCGF Assay for Interleukin-8 (IL8) Biomarker Activity (AID 2283058); details: primary human foreskin fibroblasts; actives raise or lower the signal
Summary of the method: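 Primary human foreskin fibroblasts (hDFCGF system) dosed with chemical; IL-8 measured by ELISA 24 hours later. Bidirectional curve fitting relative to DMSO baseline; cytotoxicity tracked in parallel cultures by SRB total protein staining.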

[11] = BSK_hDFCGF_Proliferation: Cell Proliferation Assessment in the BioMAP Diversity Plus: hDFCGF Assay (AID 2283059); details: primary human foreskin fibroblasts;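 also: curves fitted for both rise and fall of signal versus DMSO baseline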
Summary of the method: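 Sub-confluent human foreskin fibroblast cultures receive test chemical […]. Relative cell number is quantified by sulforhodamine B staining (0.1%, after 10% TCA fixation) at 560 nm, with bidirectional fitting referenced to DMSO.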

[12] = read-out: Macrophage colony-stimulating factor (MCSF), CSF1 (gene 1435); assay: BSK_hDFCGF_MCSF: BioMAP Diversity Plus: hDFCGF Assay for Macrophage colony-stimulating factor (MCSF) Biomarker Activity (AID 2283060); details: primary human foreskin fibroblasts; actives raise or lower the signal
Summary of the method: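 Human foreskin fibroblast primary cultures; M-CSF measured by ELISA 24 hours after chemical dosing. Bidirectional fitting relative to DMSO, with overt cytotoxicity tracked by parallel SRB total-protein staining (0.1% SRB, 10% TCA fixation, 560 nm).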

[13] = BSK_hDFCGF_SRB: Viability Assessment in the BioMAP Diversity Plus: hDFCGF Assay (AID 2283061); details: primary human foreskin fibroblasts;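 also: cells exposed to compound for 24 h before the read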
Summary of the method: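 Human foreskin fibroblasts in 96-well plates were treated 24 h. Total protein was measured by 0.1% SRB staining after 10% TCA fixation, read at 560 nm. Data were fitted bidirectionally against DMSO.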

[14] = read-out: TIMP metallopeptidase inhibitor 1 (TIMP1), TIMP1 (gene 7076); assay: BSK_hDFCGF_TIMP1: BioMAP Diversity Plus: hDFCGF Assay for TIMP metallopeptidase inhibitor 1 (TIMP1) Biomarker Activity (AID 2283062); details: primary human foreskin fibroblasts; actives raise or lower the signal
Summary of the method: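 Human foreskin fibroblast primary cultures dosed for 24 h; secreted/surface TIMP-1 quantified by ELISA. Bidirectional curve fitting against DMSO baseline; cytotoxicity tracked in parallel cultures by SRB total-protein staining.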

[15] = read-out: Monokine induced gamma interferon (MIG), CXCL9 (gene 4283); assay: BSK_hDFCGF_MIG: BioMAP Diversity Plus: hDFCGF Assay for Monokine induced gamma interferon (MIG) Biomarker Activity (AID 2283063); details: primary human foreskin fibroblasts; actives raise or lower the signal
Summary of the method: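 MIG/CXCL9 measured by ELISA 24 h after dosing primary human skin fibroblasts. Activity fitted in both directions against DMSO controls. Cytotoxicity was checked in parallel cultures by SRB staining read at 560 nm.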

[16] = read-out: Matrix Metallopeptidase 1 (MMP1), MMP1 (gene 4312); assay: BSK_hDFCGF_MMP1: BioMAP Diversity Plus: hDFCGF Assay for Matrix Metallopeptidase 1 (MMP1) Biomarker Activity (AID 2283064); details: primary human foreskin fibroblasts; actives raise or lower the signal
Summary of the method: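 Primary human foreskin fibroblasts exposed to chemicals for 24 h; MMP1 measured by ELISA. Cytotoxicity tracked by SRB staining in parallel cultures; bidirectional fit relative to DMSO.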

[17] = read-out: Vascular cell adhesion molecule 1 (VCAM1), VCAM1 (gene 7412); assay: BSK_hDFCGF_VCAM1: BioMAP Diversity Plus: hDFCGF Assay for Vascular cell adhesion molecule 1 (VCAM1) Biomarker Activity (AID 2283065); details: primary human foreskin fibroblasts; actives raise or lower the signal;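 as to AC50: VCAM-1 protein level quantified by ELISA after 24 h chemical exposure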
Summary of the method: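 Human foreskin fibroblast primary cells dosed with chemical, VCAM-1 measured by ELISA at 24 h. Bidirectional curve fitting relative to DMSO as negative control/baseline.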

[18] = read-out: Plasminogen activator inhibitor-1 (PAI1), SERPINE1 (gene 5054); assay: BSK_hDFCGF_PAI1: BioMAP Diversity Plus: hDFCGF Assay for Plasminogen activator inhibitor-1 (PAI1) Biomarker Activity (AID 2283066); details: primary human foreskin fibroblasts; actives raise or lower the signal
Summary of the method: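 Human foreskin fibroblasts in the hDFCGF system were dosed with compound for 24 h; PAI-1 was quantified by ELISA. Bidirectional curve fitting used DMSO as negative control and baseline.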

[19] = read-out: Intercellular Adhesion Molecule 1 (ICAM1), ICAM1 (gene 3383); assay: BSK_KF3CT_ICAM1: BioMAP Diversity Plus: KF3CT Assay for Intercellular Adhesion Molecule 1 (ICAM1) Biomarker Activity (AID 2283067); details: primary human keratinocytes with fibroblasts; actives raise or lower the signal
Summary of the method: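 Human keratinocyte–foreskin fibroblast co-culture was treated for 24 h. Cell-surface ICAM-1 was quantified by ELISA, fitted bidirectionally relative to DMSO. Cytotoxicity was checked in parallel cultures by SRB total-protein staining.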

[20] = read-out: Interferon-gamma inducible Protein 10 (IP10), CXCL10 (gene 3627); assay: BSK_KF3CT_IP10: BioMAP Diversity Plus: KF3CT Assay for Interferon-gamma inducible Protein 10 (IP10) Biomarker Activity (AID 2283068); details: primary human keratinocytes with fibroblasts; actives raise or lower the signal
Summary of the method: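 ELISA read-out of IP-10 after 24 h chemical dosing of human skin primary co-culture (keratinocytes, foreskin fibroblasts). Gain or loss of signal relative to DMSO, bidirectional curve fit.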

Measured: AC50

CCOC(=O)CC(SP(=O)(OC)OC)C(=O)OCC (stereo not given)
active: [17] 10.8 µM
inactive: all other assays above

CCCOc1nn(C(=O)NS(=O)(=O)c2ccccc2C(=O)OC)c(=O)n1C
inactive: all assays above

CCOC(=O)COc1cc(-c2nn(C)c(OC(F)F)c2Cl)c(F)cc1Cl
active: [16] 0.148 µM
inactive: all other assays above
